Results published in the supplement of paper PMC7366291.
Where a name gives a salt, the structure may show the parent alone. ± gives the standard deviation or the standard deviation of the averaged measurements.

Experiments:
Conditions in all cases: 25 µM; exposure: 24-48 hpf
[1] = system: Danio rerio Tg(wt1b:EGFP) embryo, pronephros; assay: glomerular separation, fold change vs DMSO control; higher = glomeruli further apart (abnormal)
Procedure, shortened: (§1)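 Using a Fiji macro, distances and angles were calculated from 16 reference points set by hand on maximum projections of pronephroi imaged dorsally (470 nm, 10 z-slices) in agarose-filled 96-well plates. The dechorionated Tg(wt1b:EGFP) zebrafish embryos had received 25 μM compound in 0.5% DMSO in HEPES-buffered E3 with 0.003% PTU from 24 to 48 hpf at 28.5°C. Values more than 2 SD from a feature's mean were excluded. Each feature appears as a fold change over the mean of DMSO-treated embryos from the same day.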

[2] = system: Danio rerio Tg(wt1b:EGFP) embryo, pronephros; assay: glomerular width (mean of left and right), fold change vs DMSO control; higher = wider glomerulus
Procedure, shortened: as §1

[3] = system: Danio rerio Tg(wt1b:EGFP) embryo, pronephros; assay: fraction of imaged embryos annotated as normal kidney; higher = less nephrotoxic; extreme values may be limits of the assay
Procedure, shortened: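 Dechorionated Tg(wt1b:EGFP) zebrafish embryos were exposed in 12-well plates to 25 μM compound in 0.5% DMSO, 5 mM HEPES-buffered E3 with 0.003% PTU, from 24 to 48 hpf at 28.5°C. Tricaine-anaesthetised larvae were oriented dorsally in agarose-filled 96-well plates, and pronephroi were imaged by widefield fluorescence (470 nm, 10 z-slices). Each embryo was manually annotated from maximum projections. The read-out is the fraction of embryos per treatment assigned to the normal-kidney category.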

[4] = system: Danio rerio Tg(wt1b:EGFP) embryo, pronephros; assay: pronephric angle neck segment to proximal convoluted tubule (mean of left and right), fold change vs DMSO control; higher = larger pronephric angle
Procedure, shortened: as §1

SMILES	glomerular separation [1]	glomerular width [2]	fraction of imaged embryos annotated as normal kidney [3]	pronephric angle neck segment [4]
COc1ccc(CC2c3cc(OC)c(OC)cc3CC[N+]2(C)CCC(=O)OCCCCCOC(=O)CC[N+]2(C)CCc3cc(OC)c(OC)cc3C2Cc2ccc(OC)c(OC)c2)cc1OC (stereo unspecified) [Atracurium besylate]	1.2 ± 0.6	0.944 ± 0.012	0.917	0.954 ± 0.016
CN[C@@H]1[C@H](O)[C@H](NC)[C@H]2O[C@@]3(O)C(=O)C[C@@H](C)O[C@H]3O[C@@H]2[C@H]1O [Spectinomycin dihydrochloride]	0.786 ± 0.48	1.07 ± 0.021	0.909	0.9719 ± 0.0052
CCn1cc(C(=O)O)c(=O)c2cnc(N3CCNCC3)nc21 [Pipemidic acid]	0.919 ± 0.32	1.05 ± 0.013	0.75	0.9737 ± 0.0064
COC1=CC(=O)C[C@@H](C)[C@]12Oc1c(Cl)c(OC)cc(OC)c1C2=O [Griseofulvin]	0.952 ± 0.29	1 ± 0.023	0.917	0.947 ± 0.01
Cc1ccccc1N1C(=O)c2cc(S(N)(=O)=O)c(Cl)cc2NC1C (stereo unspecified) [Metolazone]	0.86 ± 0.34	1 ± 0.062	0.917	1.03 ± 0.016
Cc1[nH]cnc1CN1CCc2c(c3ccccc3n2C)C1=O [Alosetron hydrochloride]	0.809 ± 0.28	1.027 ± 0.0085	0.917	0.977 ± 0.015
Clc1ccc(CO/N=C(\Cn2ccnc2)c2ccc(Cl)cc2Cl)c(Cl)c1 [Oxiconazole Nitrate]	3.51 ± 1.1	0.623 ± 0.014	0	1.26 ± 0.03
CCOc1ccccc1OCC1CNCCO1 (stereo unspecified) [Viloxazine hydrochloride]	1.35 ± 0.55	0.9002 ± 0.0018	0.833	1.04 ± 0.062
CN1CCN(CCCN2c3ccccc3Sc3ccc(C(F)(F)F)cc32)CC1 [Trifluoperazine dihydrochloride]	1.22 ± 0.54	0.953 ± 0.015	0.833	0.9555 ± 0.0078
NC(=O)c1cnccn1 [Pyrazinamide]	0.862 ± 0.21	1.04 ± 0.034	0.667	0.9361 ± 0.0033
Cc1onc(-c2ccccc2)c1-c1ccc(S(N)(=O)=O)cc1 [Valdecoxib]	0.816 ± 0.3	1.13 ± 0.019	0.917	0.9437 ± 0.0089
CN(C)CCC=C1c2ccccc2C=Cc2ccccc21 [Cyclobenzaprine hydrochloride]	1.02 ± 0.31	0.977 ± 0.043	0.833	1.03 ± 0.0042
O=C(O)c1ccccc1OP(=O)(O)O [Fosfosal]	0.789 ± 0.23	1.07 ± 0.022	0.833	0.9628 ± 0.0065
N=C(N)NS(=O)(=O)c1ccc(N)cc1 [Sulfaguanidine]	1.04 ± 0.35	0.979 ± 0.034	0.833	1.02 ± 0.036
C#C[C@]1(O)CC[C@H]2[C@@H]3CCC4=Cc5oncc5C[C@]4(C)[C@H]3CC[C@@]21C [Danazol]	3.7 ± 1.5	0.592 ± 0.0074	0	1.1 ± 0.12
CCN[C@H]1CN(CCCOC)S(=O)(=O)c2sc(S(N)(=O)=O)cc21 [Brinzolamide]	1.47 ± 0.71	1.053 ± 0.0011	0.5	1.1 ± 0.069
CN[C@@H]1[C@@H](O[C@H]2O[C@H](CO)[C@@H](N)[C@H](O)[C@H]2O)OC2C[C@@H](N)[C@@H](O[C@H]3[C@H](O)[C@@H](O)[C@H](N)C[C@@H]3N)OC2[C@@H]1O (stereo partly specified) [Apramycin]	1.1 ± 0.44	0.977 ± 0.021	0.75	0.9506 ± 0.0069
NCCCCCC(=O)O [Aminocaproic acid]	0.833 ± 0.35	0.961 ± 0.022	1	1.02 ± 0.055
CC(C)/N=c1\cc2n(-c3ccc(Cl)cc3)c3ccccc3nc-2cc1Nc1ccc(Cl)cc1 [Clofazimine]	1.02 ± 0.29	1.06 ± 0.056	0.75	0.961 ± 0.0097
COc1ccccc1OCCNCC(O)COc1cccc2[nH]c3ccccc3c12 (stereo unspecified) [Carvedilol]	1.02 ± 0.41	1.048 ± 0.0037	0.8	0.958 ± 0.019
CC=CC(=O)N(CC)c1ccccc1C [Crotamiton]	0.867 ± 0.16	0.96 ± 0.038	1	1 ± 0.019
CCOc1ccc(NC(C)=O)cc1 [Phenacetin]	1.14 ± 0.31	1.0834 ± 0.00038	0.667	0.946 ± 0.022
COc1cc(-c2ccc(=O)[nH]n2)ccc1OC(F)F [Zardaverine]	1.12 ± 0.48	0.9712 ± 0.0072	0.583	0.994 ± 0.013
CC(C)(S)C(N)C(=O)O (racemic) [D,L-Penicillamine]	1.31 ± 0.71	1.03 ± 0.015	0.583	0.996 ± 0.025
Cc1c(O)cccc1C(=O)N[C@@H](CSc1ccccc1)[C@H](O)CN1C[C@H]2CCCC[C@H]2C[C@H]1C(=O)NC(C)(C)C [Nelfinavir mesylate]	0.563 ± 0.13	1.05 ± 0.017	1	0.954 ± 0.03
O=C(NCCO[N+](=O)[O-])c1cccnc1 [Nicorandil]	1.05 ± 0.44	0.989 ± 0.083	0.917	0.9232 ± 0.008
CC(=O)CC(c1ccccc1)c1c(O)c2ccccc2oc1=O (stereo unspecified) [Warfarin]	1.14 ± 0.45	0.797 ± 0.048	0.333	1.25 ± 0.027
CC(C)Cc1ccc([C@H](C)C(=O)O)cc1 [S-(+)-ibuprofen]	4.34 ± 2.3	0.59 ± 0.021	0	1.61 ± 0.035
CSc1ccc2c(c1)C(N1CCN(C)CC1)Cc1ccccc1S2 (stereo unspecified) [Methiothepin maleate]	1.06 ± 0.38	1.01 ± 0.045	0.833	0.976 ± 0.034
